Assay outcomes: PubChem, several laboratories
Shown are actives, neighbours in structure and some others; about 27% of the full set was active somewhere.
CYP2C9 activ = human CYP2C9 activators, primary screen, biochemical, luminescence. Cytochrome P450 2C9 (Homo sapiens), P11712. recombinant CYP2C9, luciferin-H conversion; stronger effect = higher value; factor 1 = untreated enzyme, 0 = blocked. activation factor at 5 µM. hit rate 1.4% among 96,000. AID 1024, 2008;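 active means activation factor of 2 or more for CYP2C9 at a 5 µM dose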;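 further: 0 = sulfaphenazole-blocked wells and 1 = vehicle-only wells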
Target sequence (P11712 whole entry, looked up): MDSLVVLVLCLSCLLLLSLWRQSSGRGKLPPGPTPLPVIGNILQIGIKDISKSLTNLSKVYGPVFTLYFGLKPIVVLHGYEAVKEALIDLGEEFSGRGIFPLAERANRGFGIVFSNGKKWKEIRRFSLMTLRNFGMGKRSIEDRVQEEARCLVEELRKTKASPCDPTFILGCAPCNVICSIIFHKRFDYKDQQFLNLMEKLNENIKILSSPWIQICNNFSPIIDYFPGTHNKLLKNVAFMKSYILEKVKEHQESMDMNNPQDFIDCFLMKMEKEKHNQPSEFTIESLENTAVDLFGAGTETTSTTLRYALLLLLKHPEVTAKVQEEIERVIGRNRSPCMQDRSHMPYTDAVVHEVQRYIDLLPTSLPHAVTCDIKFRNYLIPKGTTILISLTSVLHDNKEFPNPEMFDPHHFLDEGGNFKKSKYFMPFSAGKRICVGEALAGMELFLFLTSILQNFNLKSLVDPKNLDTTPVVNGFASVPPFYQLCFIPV
CYP2C19 act = human CYP2C19 activators, primary screen, biochemical, luminescence | recombinant CYP2C19, luciferin-H EGE luminescence; stronger effect = higher value; 0 = fully inhibited enzyme, 1 = untreated enzyme | activation factor at 5 µM | 96,000 tested, under 10 active | Cytochrome P450 2C19 (Homo sapiens), P33261;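 active means activation factor of at least 2 at 5 µM in the primary screen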;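 further: 0 = wells with 2.5 mM tranylcypromine and 1 = vehicle-only wells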
Pyk2 oligo antag = antagonists of Pyk2 self-association, primary screen, Q293 cells, FERM NanoBiT luminescence, HTS; Protein-tyrosine kinase 2-beta (Homo sapiens), Q14289; stronger effect = lower value; z-score (the deposit names both 25 µM and 10 µM); hit rate 0.83% among 99,000; AID 1347419, 2020;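 active means Z-score of -3 or lower, scaled per plate to the spread of control and sample wells; inactive means z-score above -3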;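 further: negative z-score means lost luminescence so less FERM oligomerization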
Cav3 T inh = Cav3.2 calcium influx blockers – cell-based, Fluo-4 calcium fluorescence, FDSS, MLSMR library, primary screen; Voltage-dependent T-type calcium channel subunit alpha-1H (Homo sapiens), O95180; Cav3.2-expressing cells; stronger effect = lower value; B-score at 10 µM; hit rate 4% among 100,000;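 active means single-dose well whose peak fluorescence ratio is a statistical outlier from its plate by either plate-standardised score or position-corrected B-score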
CYP2C9 inhib = blockers of cytochrome P450 2C9 activity – biochemical, luminescence, ADME assay, primary screen | CYP2C9 Supersomes, luciferin-H conversion | inhibition, % at 5 µM | hit rate 20% among 96,000;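 active means blocking of liver enzyme CYP2C9 beyond about 50% at 5 µM, limit read from the data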
CYP2C19 inhib = blockers of cytochrome P450 2C19 activity – biochemical, luminescence, ADME assay, primary screen | P33261 | CYP2C19 Supersomes, luciferin-H EGE luminescence, 30 min | inhibition, % at 5 µM | hit rate 21% among 96,000;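 active means CYP2C19 inhibition above a set limit at 5 µM in the primary screen, cut at about 50% in these data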;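 further: plate controls were negative control wells for no effect and 2.5 mM tranylcypromine positive control for full effect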
The depositor's hits bear a star; · = no result given.

SMILES	CYP2C9 activ	CYP2C19 act	Pyk2 oligo antag	Cav3 T inh	CYP2C9 inhib	CYP2C19 inhib
COC(=O)c1[nH]c2ccccc2c1NC(=O)CN1CC(C)OC(C)C1 (centres undefined)	1.1	1.1	0.56	0.32	-11	-9
CCOC(=O)N1CCN(C(c2ccc(F)cc2)c2sc3nc(C)nn3c2O)CC1 (centres undefined)	1	0.9	·	0.57	-4	8
CC1CCCCC1NC(=O)CN1C(=O)NC(C)(c2ccc(OC(F)F)cc2)C1=O (centres undefined)	1	0.9	-0.17	-1.6	2	6
Oc1ccc(-c2nc3ccccn3c2NCc2ccco2)cc1	0.2	0.8	0.1	0.11	77*	24
CN=C(Nc1cccc(OC)c1)SC1CC(=O)N(c2ccc(C(=O)O)cc2)C1=O (centres undefined)	·	·	1.2	·	·	·
Cc1cc([N+](=O)[O-])c(C(C)(C)C)cc1N	1	0.1	0.41	0.8	0	89*
CCc1ccccc1N1CC(C(=O)O)CC1=O (centres undefined)	1.2	1.1	-0.36	-0.33	-18	-13
Fc1ccccc1OCCCCCCN1CCCC1	0.9	0.9	1.5	0.62	12	14
O=C1C2C3C=CC(CO)(O3)C2C(=O)N1c1ccccc1-c1ccccc1 (centres undefined)	0.9	0.8	-0.53	0.67	11	19
CSc1ccccc1NC(=O)COc1ccccc1Cl	0.4	0.2	-0.8	0.049	59*	77*
O=c1c([N+](=O)[O-])c(NC2CCCCC2)c2ccccc2n1-c1ccccc1	·	·	-3.7*	0.18	·	·
Cn1c(=O)c2c(nc(NC3CCCCC3)n2CC(O)COc2ccccc2)n(C)c1=O (centres undefined)	0.5	0.6	-0.75	0.86	52*	37
Clc1ccc(C(c2nnnn2CCc2ccccc2)N2CCSCC2)cc1 (centres undefined)	0.2	0.2	-0.88	-6.8*	79*	80*
O=C1CC(N2CCN(c3ccc(F)cc3)CC2)C(=O)N1Cc1cccs1 (centres undefined)	0.7	0.7	-0.7	0.37	33	30
N#Cc1c(N2CCOCC2)nc(-c2ccco2)c2c1CCCC2	0.3	0.8	-0.49	-1.3	67*	21
CC(C)c1cc(-c2n[nH]c(=S)n2Cc2ccccc2)cs1	0.6	0.9	-0.92	-1.8	40	7
CC(C)OC(=O)CCC/C=C\C[C@@H]1[C@@H](CC[C@@H](O)CCc2ccccc2)[C@H](O)C[C@@H]1O	·	·	·	-4	·	·
Cc1ccccc1C1C(C#N)=C2N=C(N)c3c(sc4c3CCCCC4)N2C2=C1C(=O)CCC2 (centres undefined)	0.6	0.9	-0.82	0.035	36	14
CCc1cccc(NC(=O)CCc2nc(-c3cccs3)no2)c1	0.2	0.1	·	-7.1*	83*	93*
CN(Cc1nc(-c2cccnc2)no1)S(=O)(=O)c1ccc2ccccc2c1	0.7	0.1	1.3	-0.4	27	86*
O=C(NCc1ccccc1)N1CCN(c2ccc(Cl)c(Cl)c2)CC1	0.8	1	0.43	-5.2*	22	-3
Nc1nc(-c2cccc(Br)c2)cs1	1	0.4	0.43	0.39	0	64*
COc1ccc(Cl)cc1NC(=S)NCc1ccco1	2*	0.3	0.33	-1	-100	71*
CC(=O)Nc1ccc(NC(=O)c2ccccc2CC[N+](=O)[O-])cc1	1	1.1	-0.29	0.54	-5	-10
Cc1ccc(C)c(NC(=O)C2CC(O)CN2C(=O)OC(C)(C)C)c1 (centres undefined)	0.9	1	-0.54	0.051	6	0
SMILES	CYP2C9 activ	CYP2C19 act	Pyk2 oligo antag	Cav3 T inh	CYP2C9 inhib	CYP2C19 inhib
NC(=O)CSc1nnc(Cc2ccc3c(c2)OCO3)n1C1CCCCC1	1.1	0.8	0.47	-0.42	-8	23
COc1ccc(S(=O)(=O)N(C)CC(=O)Nc2ccc(F)cc2)cc1	2.2*	0.5	-1.2	-0.039	-120	45
COc1ncccc1-c1nnn(-c2ccc(C)cc2)n1	·	·	·	0.18	·	·
CCC(Sc1nc2c(c(=O)[nH]1)CCC2)C(=O)Nc1cccc(OC)c1 (centres undefined)	0.4	0.8	1.4	-0.0021	62*	23
Cc1ccc(CSC2=NCCN2C(=O)C2CC2)cc1	0.8	0.1	-0.24	-0.4	19	92*
c1coc(-c2nc3nc4ccccc4nc3n2-c2ccc3c(c2)OCCO3)c1	0.4	0.9	-0.37	-0.85	64*	14
O=C(NCCCN1CCCC1)C1CCN(C(=O)c2cc3sccc3n2Cc2ccc(F)cc2)CC1	0.8	0.9	0.29	0.37	16	12
CCOc1ccc(Nc2nc(Cc3nnc(SCC(=O)NCc4ccco4)n3CC)cs2)cc1	0.4	0.7	0.27	-3.3	55*	35
Cc1ccccc1OCC(=O)N(Cc1cccs1)C1CCS(=O)(=O)C1 (centres undefined)	0.9	0.7	-0.11	0.37	7	33
CC1Cc2ccccc2N1C(=O)CSc1nnc2n1C(C)(C)Cc1ccccc1-2 (centres undefined)	0.4	0.3	-2.3	-3	56*	74*
COc1cccc(NC(=O)CSc2nncn2-c2ccccn2)c1	0.8	0.4	0.74	-0.12	22	62*
CCC(C)(C)n1nnnc1C(c1cccs1)N1CCc2ccccc21 (centres undefined)	0.5	0.5	-0.94	-2.2	53*	48
O=C1CN=C(Nc2ccccc2Cl)N1Cc1ccc2c(c1)OCO2	·	·	-1.3	0.0054	·	·
O=C1CSC(c2cn(-c3ccccc3)nc2-c2cc3ccccc3o2)N1Cc1ccccc1 (centres undefined)	0.1	0.5	-0.13	·	89*	54*
O=C(NCCOc1ccccc1)c1ccc2c(c1)OCO2	0.4	0.1	0.23	0.63	59*	86*
O=C1CCC(/C=C/c2ccccc2)=NN1Cc1ccccc1Cl	0.5	0.7	0.17	0.23	49	34
C=CCNC(=O)c1onc(CSc2ccccc2F)c1C(=O)O	0.6	0.9	·	0.19	39	12
Cc1cc(N)ccc1N1CCCC1	1	0.9	-0.69	0.79	-2	14
